Reference: PubChem BioAssay AID701 (PCMD, 2007)
Out of some 33,000 compounds screened, about 70 (0.2%) were called active. Rule as the data show it: active = inhibition above about 30%; inactive = the rest. These entries were drawn from the full list.

What follows are compounds tested against Coagulation factor XII (Homo sapiens) (UniProt P00748) (assay: human FXIIa protease inhibitors, primary screen, biochemical, single well (AID 701;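 also: 0% = enzyme with vehicle only and 100% = no enzyme blank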)). Conditions: purified human FXIIa, AMC substrate fluorescence, 2 h; at 10 µM; stronger effect = higher value.
Chain of Coagulation factor XII (Homo sapiens) (P00748 20-372 limits assumed): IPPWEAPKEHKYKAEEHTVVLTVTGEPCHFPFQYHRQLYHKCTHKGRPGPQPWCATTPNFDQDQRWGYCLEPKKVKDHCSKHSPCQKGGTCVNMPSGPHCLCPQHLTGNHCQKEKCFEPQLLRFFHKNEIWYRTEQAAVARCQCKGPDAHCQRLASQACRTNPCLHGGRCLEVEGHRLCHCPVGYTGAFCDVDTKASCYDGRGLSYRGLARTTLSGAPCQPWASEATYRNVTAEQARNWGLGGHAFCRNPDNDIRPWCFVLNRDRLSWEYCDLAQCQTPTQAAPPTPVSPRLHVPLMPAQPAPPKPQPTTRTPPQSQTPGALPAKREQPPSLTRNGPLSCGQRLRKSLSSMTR
Chain of Coagulation factor XII (Homo sapiens) (P00748 373-615 limits assumed): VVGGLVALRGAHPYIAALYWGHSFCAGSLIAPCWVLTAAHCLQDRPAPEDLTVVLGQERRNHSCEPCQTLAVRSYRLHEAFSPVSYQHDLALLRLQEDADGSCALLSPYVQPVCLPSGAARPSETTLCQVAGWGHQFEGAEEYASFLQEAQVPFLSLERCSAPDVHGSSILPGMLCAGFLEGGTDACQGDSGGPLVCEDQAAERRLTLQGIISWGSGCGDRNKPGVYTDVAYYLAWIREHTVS

inhibition, inactive:
Cc1nnc(OCC(=O)NCCC2=CCCCC2)c2ccccc12 11.9%
COC(=O)C(C)n1cnc2c(nnn2-c2cccc(Cl)c2)c1=O (configuration not stated) 4.25%
C=CCNC(=O)C12CC3CC(C1)CC(C(=O)NCC=C)(C3)C2 5.41%
O=C(CNS(=O)(=O)c1ccc(Br)s1)N1CCN(C(=O)c2ccco2)CC1 5.22%
O=c1onc(-c2cccs2)n1Cc1ccccc1 2.91%
CC(=O)C1=C(C)NC(=O)NC1c1cc(Br)ccc1OCC#N (configuration not stated) 6%
CC/C(O)=N\S(=O)(=O)c1ccc(N=NN(C)C)cc1 12.3%
O=C(c1cccc(N2CCCC2=O)c1)N1CCOCC1 8.03%
O=C(NCCCN1CCCCC1)c1ccc2c(c1)NC(=O)C(N1CCOCC1)S2 (configuration not stated) 2.66%
COc1ccccc1CNS(=O)(=O)c1ccc(C)cc1 -2.17%
Nn1c(SCC(=O)NC2CCCC2)nnc1-c1ccccc1F 2.89%
CC(=O)c1cccc(NC(=O)N2CCCC2C(=O)NCCc2ccccc2)c1 (configuration not stated) 6.02%
CC(=O)c1cccc(NC(=O)C2CCCN2S(=O)(=O)c2cccc3nsnc23)c1 (configuration not stated) -30.9%
COc1ccc(C(=O)NNC(=O)c2cnccn2)cc1[N+](=O)[O-] 6.61%
CSc1ccccc1NC(=O)c1cc(C2CC2)on1 5.73%
Cc1cc(C(=O)Nc2c(C)nn(Cc3ccccc3)c2C)on1 3.84%
Cc1nnc(NCCO)c2ccccc12 -0.65%
O=C(NC1CCCCC1)c1ccc(CNc2c(N3CCOCC3)c(=O)c2=O)cc1 9.25%
CCS(=O)(=O)c1ccc2oc(SCC(=O)N3c4ccccc4CC3C)nc2c1 (configuration not stated) 11.8%
CC(NC(=O)C1CCC(CNc2c(N3CCOCC3)c(=O)c2=O)CC1)c1ccccc1 (configuration not stated) 4.59%
Cc1ccc(OC(=O)c2ccccc2C(=O)OCC(F)(F)C(F)F)cc1 5.93%
Cc1ccc(CS(=O)(=O)CCC(=O)NC2CC2)cc1 3.34%
O=C(OCC(=O)N1CCN(C(=O)c2ccco2)CC1)c1ccccc1Cc1ccccc1 3.88%
CC(C)CCNC(=O)CC1C(=O)N(Cc2ccccc2)C(C)c2nc3ccccc3n21 (configuration not stated) 5.26%
CCCCCOC(=O)c1ccc(N2C(=O)C3C4C=CC(C4)C3C2=O)cc1 (configuration not stated) -10.2%
O=C(N1CCOCC1)N(Cc1ccccc1)c1ccccn1 1.36%
COC(=O)c1cc(OC)ccc1-c1ccc(OC)cc1 4.36%
COCCCNC(=O)CN1CCN(Cc2ccccc2Cl)C1=O 13.3%
COCCNC(=O)COc1ccc(C)c(C)c1 5.6%
COC(=O)C1C(=O)NCC1c1ccc(C)cc1 (configuration not stated) 4.77%
COc1ccc(C(=O)Nc2ccc(CN3CCOCC3)cc2)cc1 -0.34%
COC(=O)c1ccccc1Sc1c(/C=N/OCc2ccc(Cl)cc2)c(C(F)(F)F)nn1C 5.69%
CCSc1nc(-c2ccc(OC)cc2)cc(-c2ccc(OC)cc2)c1C#N 12.5%
COC(=O)[C@@H](NC(=O)Nc1cc(Cl)ccc1C)C(C)C -0.53%
O=C(OCC#CCSc1nnc(-c2ccncc2)o1)c1sc2ccccc2c1Cl -11.2%
O=C(Cc1c(O)c2ccccc2[nH]c1=O)NCc1ccccc1 -1.57%
Cc1ccc(S(=O)(=O)/N=C(\CN2CCOCC2)N2CCOCC2)cc1 -13.1%
O=C(NCCCn1ccnc1)Nc1ccc(Cl)cc1Cl -12%
Cc1cccc(NC(=O)CSc2nnc(-c3ccco3)o2)c1 7.32%
CCOc1ccc(N(CC(=O)NC2CCCCCC2)S(=O)(=O)c2c(C)[nH]c(=O)[nH]c2=O)cc1 -0.15%
CCOc1ccc(NC(=O)c2ccccc2NS(C)(=O)=O)cc1 7.81%
COC(=O)CSc1nnc(-c2cccnc2)o1 4.99%
Cc1cccc(NC(=O)CSc2nc3c(c(=O)[nH]2)CCCC3)c1C 7.72%
CCc1ccc(CNC(=O)C2CC(=O)N(CCc3ccc(C)cc3)C2)cc1 (configuration not stated) -0.05%
O=C(O)CCC(=O)N(Cc1cccs1)Cc1cccs1 -0.32%
Cn1c(SCC(=O)NC2CCCCC2)nnc1-c1cc2ccccc2o1 -0.46%
CC(=O)c1c(C)n(-c2ccc(N(C)C)cc2)c2ccc(OCC(N)=O)cc12 8.5%
OC(COc1cccc2ccccc12)CN1CCN(c2ccccn2)CC1 (configuration not stated) 9.54%
CCCn1c(C(Cc2ccccc2)NC(=O)COC)nc2ccccc21 (configuration not stated) 7.07%
Cn1cc(S(=O)(=O)N2CCN(c3ccc(F)cc3)CC2)c(=O)n(C)c1=O 3.88%
Cc1cc(NC(=O)CS(=O)(=O)c2cn(C)c3ccccc23)no1 3.14%
Cn1c(=O)[nH]c(=O)c2c1nc(N1CCN(CCO)CC1)n2CCSc1nc2ccccc2s1 0.63%
CC(C)CNC(=O)CC(c1ccccc1)c1c(O)ccc2ccccc12 (configuration not stated) 1.86%
C#CCN(N(C)c1ncc(C(F)(F)F)cc1Cl)S(=O)(=O)c1ccc2ccccc2c1 3.08%
COC(=O)c1ccccc1NC(=O)Cc1ccccc1OC 1.04%
Cc1ccc(S(=O)(=O)N2CCC(C(=O)NCC3CCCO3)CC2)cc1 (configuration not stated) 2.9%
O=C(CCCn1c(SCC(=O)c2ccccc2)nc2ccccc2c1=O)NCC1CCCO1 (configuration not stated) 3.06%
Cc1ccc(NC(=O)CSCC(=O)N2CCOCC2)cc1 2.79%
Cc1ccc(C)c(N2C(=O)CS/C2=N\NC(=O)c2ccccc2Cl)c1 8.52%
O=C(CSCc1c(F)cccc1Cl)NCC1CCCO1 (configuration not stated) 7.29%
COc1ccc(C)cc1NC(=O)CCS(=O)(=O)c1cccc2nonc12 -14.7%
CCCc1noc2c1/C(=N\O)CCC2 8.44%
